The target in assay [1] is High affinity nerve growth factor receptor (Homo sapiens) (UniProt P04629). Conditions: at 1 µM.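 Further: each value is the mean percent inhibition of TRKA.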
Assay [2] deals with BDNF/NT-3 growth factors receptor (Homo sapiens) (UniProt Q16620). Conditions: at 0.1 µM.
Assay [3] shares this target. Conditions: at 1 µM.
Assay [4] deals with NT-3 growth factor receptor (Homo sapiens) (UniProt Q16288). Conditions: at 0.1 µM.
For assay [5] the target is unchanged. Conditions: at 1 µM.
Assay [6] deals with T1, Tyrosine-protein kinase TXK (Homo sapiens) (UniProt P42681).
T1 sequence (whole entry): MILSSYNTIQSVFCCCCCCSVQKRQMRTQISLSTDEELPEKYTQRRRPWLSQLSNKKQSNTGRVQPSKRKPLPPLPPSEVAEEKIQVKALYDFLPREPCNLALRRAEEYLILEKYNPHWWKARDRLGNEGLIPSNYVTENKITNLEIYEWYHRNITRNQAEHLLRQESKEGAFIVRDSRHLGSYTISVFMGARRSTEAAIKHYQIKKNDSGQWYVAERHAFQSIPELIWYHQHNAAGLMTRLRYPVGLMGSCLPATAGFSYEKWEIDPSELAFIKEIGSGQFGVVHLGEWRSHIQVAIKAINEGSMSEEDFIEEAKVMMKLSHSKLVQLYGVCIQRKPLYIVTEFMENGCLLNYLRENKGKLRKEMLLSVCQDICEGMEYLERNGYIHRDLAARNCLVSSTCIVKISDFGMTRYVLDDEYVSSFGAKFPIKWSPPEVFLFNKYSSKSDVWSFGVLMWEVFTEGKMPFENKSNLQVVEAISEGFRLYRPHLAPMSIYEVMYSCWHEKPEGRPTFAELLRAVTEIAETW
Conditions: at 0.1 µM.

Assay [7] concerns the target T1, Tyrosine-protein kinase TXK (Homo sapiens). Conditions: at 1 µM.
Assay [8] has as its target Non-receptor tyrosine-protein kinase TYK2 (Homo sapiens) (UniProt P29597). Conditions: at 0.1 µM.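 Further: each value is a mean of the inhibition readings.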
Assay [9] deals with T2, Dual specificity protein kinase TTK (Homo sapiens) (UniProt P33981).
T2 sequence (whole entry): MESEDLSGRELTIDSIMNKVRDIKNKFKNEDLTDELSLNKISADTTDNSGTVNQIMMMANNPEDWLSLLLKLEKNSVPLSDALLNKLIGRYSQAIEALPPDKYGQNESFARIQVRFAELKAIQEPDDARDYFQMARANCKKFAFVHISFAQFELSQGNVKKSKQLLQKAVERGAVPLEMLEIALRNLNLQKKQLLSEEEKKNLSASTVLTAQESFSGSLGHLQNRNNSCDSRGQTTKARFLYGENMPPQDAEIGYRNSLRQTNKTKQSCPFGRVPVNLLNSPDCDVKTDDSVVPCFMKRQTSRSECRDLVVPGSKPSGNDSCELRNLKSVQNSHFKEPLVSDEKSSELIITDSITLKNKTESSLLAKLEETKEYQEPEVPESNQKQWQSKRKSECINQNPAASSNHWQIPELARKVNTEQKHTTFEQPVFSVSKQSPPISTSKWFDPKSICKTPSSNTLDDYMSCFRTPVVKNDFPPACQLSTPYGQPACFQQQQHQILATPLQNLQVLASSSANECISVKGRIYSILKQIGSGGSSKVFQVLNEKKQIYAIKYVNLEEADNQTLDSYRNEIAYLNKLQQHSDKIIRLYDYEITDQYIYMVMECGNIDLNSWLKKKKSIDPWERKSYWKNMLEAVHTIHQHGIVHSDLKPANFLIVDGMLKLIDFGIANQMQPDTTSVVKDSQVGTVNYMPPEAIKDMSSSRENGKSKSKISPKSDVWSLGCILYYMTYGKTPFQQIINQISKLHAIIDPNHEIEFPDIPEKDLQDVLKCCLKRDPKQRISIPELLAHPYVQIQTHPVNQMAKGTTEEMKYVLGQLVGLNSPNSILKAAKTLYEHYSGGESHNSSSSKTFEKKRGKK
Conditions: at 1 µM.

The target of assay [10] is T3, Aurora kinase A (Homo sapiens) (UniProt O14965).
T3 sequence (whole entry): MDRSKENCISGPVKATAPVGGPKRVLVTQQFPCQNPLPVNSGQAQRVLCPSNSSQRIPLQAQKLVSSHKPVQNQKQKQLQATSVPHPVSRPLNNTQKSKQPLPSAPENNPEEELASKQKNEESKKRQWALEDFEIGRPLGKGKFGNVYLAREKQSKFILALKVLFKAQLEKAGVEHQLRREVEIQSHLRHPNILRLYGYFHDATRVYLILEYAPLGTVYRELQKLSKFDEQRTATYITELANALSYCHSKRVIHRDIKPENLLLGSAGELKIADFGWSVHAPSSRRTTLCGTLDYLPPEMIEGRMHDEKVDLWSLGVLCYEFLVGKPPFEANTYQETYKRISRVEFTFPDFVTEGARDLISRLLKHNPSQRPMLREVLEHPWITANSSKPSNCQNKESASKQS
Conditions: at 0.1 µM.

The target of assay [11] is T3, Aurora kinase A (Homo sapiens). Conditions: at 1 µM.
In assay [12] the target is Aurora kinase B (Homo sapiens) (UniProt Q96GD4). Conditions: at 0.1 µM.
Assay [13] has the same target. Conditions: at 1 µM.
Assay [14] has as its target T4, Aurora kinase C (Homo sapiens) (UniProt Q9UQB9).
T4 sequence (whole entry): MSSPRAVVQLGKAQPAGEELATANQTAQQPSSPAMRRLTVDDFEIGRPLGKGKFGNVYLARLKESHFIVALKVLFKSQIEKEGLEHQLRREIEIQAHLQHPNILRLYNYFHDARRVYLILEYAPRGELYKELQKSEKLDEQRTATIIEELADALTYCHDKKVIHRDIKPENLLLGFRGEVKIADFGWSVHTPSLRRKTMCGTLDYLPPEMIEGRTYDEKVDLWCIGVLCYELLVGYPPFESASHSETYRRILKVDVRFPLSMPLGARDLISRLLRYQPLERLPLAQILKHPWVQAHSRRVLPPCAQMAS
Conditions: at 0.1 µM.

Assay [15] concerns the target T4, Aurora kinase C (Homo sapiens). Conditions: at 1 µM.
Assay [16] concerns the target Serine/threonine-protein kinase 10 (Homo sapiens) (UniProt O94804). Conditions: at 0.1 µM.
Assay [17] has the same target. Conditions: at 1 µM.
Assay [18] has as its target T5, Mitogen-activated protein kinase kinase kinase kinase 2 (Homo sapiens) (UniProt Q12851).
T5 sequence (whole entry): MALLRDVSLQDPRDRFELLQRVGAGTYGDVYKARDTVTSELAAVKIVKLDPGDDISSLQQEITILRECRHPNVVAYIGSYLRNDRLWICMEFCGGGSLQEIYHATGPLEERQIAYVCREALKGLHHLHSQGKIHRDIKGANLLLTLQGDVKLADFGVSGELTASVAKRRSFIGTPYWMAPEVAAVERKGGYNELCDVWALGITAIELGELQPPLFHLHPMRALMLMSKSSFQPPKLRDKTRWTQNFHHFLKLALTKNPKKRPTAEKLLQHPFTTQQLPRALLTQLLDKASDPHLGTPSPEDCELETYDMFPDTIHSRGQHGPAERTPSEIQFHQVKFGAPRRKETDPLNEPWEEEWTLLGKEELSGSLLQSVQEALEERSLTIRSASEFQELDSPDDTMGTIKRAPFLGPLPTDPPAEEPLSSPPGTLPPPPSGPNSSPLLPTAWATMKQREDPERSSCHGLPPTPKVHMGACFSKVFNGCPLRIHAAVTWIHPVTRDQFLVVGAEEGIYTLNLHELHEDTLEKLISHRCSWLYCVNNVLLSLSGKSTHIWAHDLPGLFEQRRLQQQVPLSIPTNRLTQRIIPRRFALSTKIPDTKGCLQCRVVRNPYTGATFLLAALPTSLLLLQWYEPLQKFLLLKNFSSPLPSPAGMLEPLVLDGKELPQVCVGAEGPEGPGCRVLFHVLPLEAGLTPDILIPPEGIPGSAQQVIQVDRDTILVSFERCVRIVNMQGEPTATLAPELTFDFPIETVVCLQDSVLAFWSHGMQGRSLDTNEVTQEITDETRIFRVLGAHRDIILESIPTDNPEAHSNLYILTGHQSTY
Conditions: at 0.1 µM.

Assay [19] deals with T5, Mitogen-activated protein kinase kinase kinase kinase 2 (Homo sapiens). Conditions: at 1 µM.
Assay [20] has as its target Mitogen-activated protein kinase kinase kinase kinase 4 (Homo sapiens) (UniProt O95819). Conditions: at 0.1 µM.

Experimental findings from ChEMBL document CHEMBL1961873, “Compounds: GSK PKIS; Assays: Nanosyn kinase panel” (2012) are described below.

NT-3 growth factor receptor (Homo sapiens), sequence (Q16288 32-839 limits assumed): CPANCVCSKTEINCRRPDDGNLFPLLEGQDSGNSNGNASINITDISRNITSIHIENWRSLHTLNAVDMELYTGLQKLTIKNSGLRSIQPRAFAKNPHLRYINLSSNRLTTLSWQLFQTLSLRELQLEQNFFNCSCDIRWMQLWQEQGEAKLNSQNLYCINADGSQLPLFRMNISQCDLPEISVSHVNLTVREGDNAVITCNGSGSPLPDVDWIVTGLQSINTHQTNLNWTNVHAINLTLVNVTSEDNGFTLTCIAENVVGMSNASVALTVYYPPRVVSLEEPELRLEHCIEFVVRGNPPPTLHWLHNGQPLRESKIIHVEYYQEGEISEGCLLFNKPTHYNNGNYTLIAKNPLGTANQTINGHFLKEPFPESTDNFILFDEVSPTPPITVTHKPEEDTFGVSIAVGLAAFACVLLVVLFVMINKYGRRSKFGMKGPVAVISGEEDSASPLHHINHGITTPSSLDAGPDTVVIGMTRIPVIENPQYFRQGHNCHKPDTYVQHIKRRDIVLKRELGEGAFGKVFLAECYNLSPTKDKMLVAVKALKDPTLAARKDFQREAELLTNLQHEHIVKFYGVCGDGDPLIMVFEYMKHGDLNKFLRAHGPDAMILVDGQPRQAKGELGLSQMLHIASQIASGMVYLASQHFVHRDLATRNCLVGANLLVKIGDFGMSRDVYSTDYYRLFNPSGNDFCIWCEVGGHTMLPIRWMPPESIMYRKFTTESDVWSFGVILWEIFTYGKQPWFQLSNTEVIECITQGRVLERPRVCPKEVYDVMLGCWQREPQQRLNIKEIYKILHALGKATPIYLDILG
BDNF/NT-3 growth factors receptor (Homo sapiens), sequence (Q16620 32-822 limits assumed): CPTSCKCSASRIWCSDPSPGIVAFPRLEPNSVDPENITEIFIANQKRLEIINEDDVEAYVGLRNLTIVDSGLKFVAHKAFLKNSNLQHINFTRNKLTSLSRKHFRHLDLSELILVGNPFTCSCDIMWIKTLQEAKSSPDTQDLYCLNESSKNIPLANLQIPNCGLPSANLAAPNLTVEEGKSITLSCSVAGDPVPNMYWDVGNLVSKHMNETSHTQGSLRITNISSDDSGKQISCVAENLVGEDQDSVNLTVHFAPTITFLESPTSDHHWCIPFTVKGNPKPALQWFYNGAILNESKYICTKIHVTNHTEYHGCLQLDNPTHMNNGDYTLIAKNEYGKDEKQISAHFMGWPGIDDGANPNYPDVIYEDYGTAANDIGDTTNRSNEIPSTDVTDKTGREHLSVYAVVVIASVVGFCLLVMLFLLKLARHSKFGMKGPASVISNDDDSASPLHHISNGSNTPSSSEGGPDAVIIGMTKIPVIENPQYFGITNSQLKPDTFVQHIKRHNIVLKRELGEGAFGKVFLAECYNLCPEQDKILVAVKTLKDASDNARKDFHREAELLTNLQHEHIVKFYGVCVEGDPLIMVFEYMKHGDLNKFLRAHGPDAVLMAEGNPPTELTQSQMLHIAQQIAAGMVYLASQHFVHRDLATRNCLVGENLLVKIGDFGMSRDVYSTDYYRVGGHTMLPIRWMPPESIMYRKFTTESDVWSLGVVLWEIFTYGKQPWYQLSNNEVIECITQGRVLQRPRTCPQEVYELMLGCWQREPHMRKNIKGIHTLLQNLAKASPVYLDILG
High affinity nerve growth factor receptor (Homo sapiens), sequence (P04629 33-796 limits assumed): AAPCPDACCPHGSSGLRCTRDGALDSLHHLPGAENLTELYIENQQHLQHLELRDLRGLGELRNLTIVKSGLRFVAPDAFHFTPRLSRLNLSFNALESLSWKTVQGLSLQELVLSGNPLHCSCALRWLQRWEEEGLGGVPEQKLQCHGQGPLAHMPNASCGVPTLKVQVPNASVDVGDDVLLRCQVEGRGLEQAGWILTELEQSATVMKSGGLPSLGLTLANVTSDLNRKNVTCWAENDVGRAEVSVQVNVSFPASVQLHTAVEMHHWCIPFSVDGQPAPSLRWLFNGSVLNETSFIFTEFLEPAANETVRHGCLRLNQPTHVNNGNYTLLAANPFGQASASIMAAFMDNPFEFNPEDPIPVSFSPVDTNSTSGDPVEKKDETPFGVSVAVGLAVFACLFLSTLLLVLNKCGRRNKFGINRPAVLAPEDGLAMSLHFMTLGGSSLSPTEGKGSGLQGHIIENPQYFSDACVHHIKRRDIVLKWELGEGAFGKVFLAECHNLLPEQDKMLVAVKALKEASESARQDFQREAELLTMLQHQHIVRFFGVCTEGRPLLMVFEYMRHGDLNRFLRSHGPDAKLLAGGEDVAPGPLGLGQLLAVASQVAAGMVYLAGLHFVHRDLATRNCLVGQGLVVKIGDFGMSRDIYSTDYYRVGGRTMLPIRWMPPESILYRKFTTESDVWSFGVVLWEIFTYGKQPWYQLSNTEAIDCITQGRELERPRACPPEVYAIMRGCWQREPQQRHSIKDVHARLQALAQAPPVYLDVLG
Aurora kinase B (Homo sapiens), sequence (Q96GD4 whole entry): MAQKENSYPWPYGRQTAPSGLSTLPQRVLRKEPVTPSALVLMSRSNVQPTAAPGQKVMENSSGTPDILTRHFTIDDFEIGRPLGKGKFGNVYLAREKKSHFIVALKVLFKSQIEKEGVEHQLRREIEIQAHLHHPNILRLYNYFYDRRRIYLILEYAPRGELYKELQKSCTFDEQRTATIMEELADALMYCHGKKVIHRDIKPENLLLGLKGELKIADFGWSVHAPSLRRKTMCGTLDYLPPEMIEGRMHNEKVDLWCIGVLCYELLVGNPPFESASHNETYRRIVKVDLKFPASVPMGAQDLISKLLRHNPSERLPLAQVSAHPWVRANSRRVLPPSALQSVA
Serine/threonine-protein kinase 10 (Homo sapiens), sequence (O94804 whole entry, looked up): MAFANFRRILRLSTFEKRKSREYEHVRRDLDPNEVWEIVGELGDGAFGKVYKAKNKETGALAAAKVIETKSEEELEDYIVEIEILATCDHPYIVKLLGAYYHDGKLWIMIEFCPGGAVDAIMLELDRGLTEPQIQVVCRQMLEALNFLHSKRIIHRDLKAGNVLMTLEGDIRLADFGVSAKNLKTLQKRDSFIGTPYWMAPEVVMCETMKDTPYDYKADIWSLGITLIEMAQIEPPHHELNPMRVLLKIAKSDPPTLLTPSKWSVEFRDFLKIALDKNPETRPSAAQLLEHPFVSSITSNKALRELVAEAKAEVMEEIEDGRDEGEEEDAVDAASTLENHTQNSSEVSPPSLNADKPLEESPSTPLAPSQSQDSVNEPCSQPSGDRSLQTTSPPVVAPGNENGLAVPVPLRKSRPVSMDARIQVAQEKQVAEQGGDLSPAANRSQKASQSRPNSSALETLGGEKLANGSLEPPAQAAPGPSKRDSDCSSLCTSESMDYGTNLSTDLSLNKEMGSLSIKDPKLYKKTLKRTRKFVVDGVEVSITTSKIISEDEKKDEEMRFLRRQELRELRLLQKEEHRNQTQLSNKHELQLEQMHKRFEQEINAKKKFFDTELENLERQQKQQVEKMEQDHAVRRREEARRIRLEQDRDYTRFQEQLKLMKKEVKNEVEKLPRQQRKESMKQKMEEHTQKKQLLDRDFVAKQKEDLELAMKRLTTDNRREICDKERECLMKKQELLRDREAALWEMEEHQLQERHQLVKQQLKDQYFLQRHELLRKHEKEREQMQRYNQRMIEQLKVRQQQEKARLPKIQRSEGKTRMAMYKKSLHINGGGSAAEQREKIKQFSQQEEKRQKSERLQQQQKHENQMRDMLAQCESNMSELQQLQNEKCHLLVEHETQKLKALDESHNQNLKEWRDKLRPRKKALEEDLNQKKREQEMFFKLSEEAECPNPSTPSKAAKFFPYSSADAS
Non-receptor tyrosine-protein kinase TYK2 (Homo sapiens), sequence (P29597 whole entry): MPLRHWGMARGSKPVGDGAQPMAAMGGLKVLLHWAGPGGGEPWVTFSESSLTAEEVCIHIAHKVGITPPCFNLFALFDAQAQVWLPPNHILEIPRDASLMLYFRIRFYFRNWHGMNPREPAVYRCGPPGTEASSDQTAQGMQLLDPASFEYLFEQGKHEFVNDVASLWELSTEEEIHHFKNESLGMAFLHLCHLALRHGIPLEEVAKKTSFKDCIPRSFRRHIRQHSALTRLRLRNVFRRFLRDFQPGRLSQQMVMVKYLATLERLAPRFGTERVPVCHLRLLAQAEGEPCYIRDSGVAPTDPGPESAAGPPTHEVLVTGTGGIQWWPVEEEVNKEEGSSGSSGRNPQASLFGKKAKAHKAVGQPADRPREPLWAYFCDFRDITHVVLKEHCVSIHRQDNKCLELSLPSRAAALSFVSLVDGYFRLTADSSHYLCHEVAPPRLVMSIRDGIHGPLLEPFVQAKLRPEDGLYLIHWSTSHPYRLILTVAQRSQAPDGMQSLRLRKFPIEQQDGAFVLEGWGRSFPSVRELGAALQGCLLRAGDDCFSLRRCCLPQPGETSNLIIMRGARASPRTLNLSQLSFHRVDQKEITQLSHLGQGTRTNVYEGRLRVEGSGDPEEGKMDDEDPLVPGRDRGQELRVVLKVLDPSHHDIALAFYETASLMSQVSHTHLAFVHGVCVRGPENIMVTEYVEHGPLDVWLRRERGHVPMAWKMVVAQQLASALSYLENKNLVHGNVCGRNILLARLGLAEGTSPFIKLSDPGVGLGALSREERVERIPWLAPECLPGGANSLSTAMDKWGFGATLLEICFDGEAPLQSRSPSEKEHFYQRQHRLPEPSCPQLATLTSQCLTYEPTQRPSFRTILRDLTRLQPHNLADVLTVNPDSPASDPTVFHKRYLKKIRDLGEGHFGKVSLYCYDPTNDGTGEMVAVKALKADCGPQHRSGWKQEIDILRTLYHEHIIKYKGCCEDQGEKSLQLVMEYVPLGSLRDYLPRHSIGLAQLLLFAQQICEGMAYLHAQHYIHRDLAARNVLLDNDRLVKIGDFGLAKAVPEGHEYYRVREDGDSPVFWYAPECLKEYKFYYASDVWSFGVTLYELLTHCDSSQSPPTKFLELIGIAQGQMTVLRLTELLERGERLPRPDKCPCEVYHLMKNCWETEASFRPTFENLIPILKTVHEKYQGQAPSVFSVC

As usually defined, the inhibition is the drop in the measured response relative to a control, in per cent. For `COc1c(C(N)=O)cc(-c2ccc(Cl)cc2)cc1-c1ccc(S(N)(=O)=O)cc1`, the inhibition in assay [1] was 4.22%; in assay [2] it was 2.88%; in [3] it was 3.12%; in [4], 2.54%; in assay [5], 2.2%; in assay [6], 9.73%. Moreover, the inhibition was 4.4% in assay [7]; -0.68% in assay [8]; 12.9% in assay [9]; 2.86% in assay [10]; 3.86% in assay [11]; 2.21% in assay [12]. Besides, the inhibition in [13] is 3.28%; in assay [14], -0.05%; in assay [15], 0.52%; in assay [16], 5.14%; in assay [17], 6.24%; in [18] it was 0.59%. Moreover, the inhibition in assay [19] stood at 2.11%; in [20], 6.38%.

With `CS(=O)(=O)Nc1ccc(-c2ccc3c(NC(=O)C4CC4)n[nH]c3c2)cc1`, the inhibition in assay [1] stood at 3.27%; in [2], 2.22%; in assay [3] it was 5.91%; in assay [4], 2.1%; in [5], 9.06%; in assay [6], 2.62%. Also, the inhibition is 5.31% in [7]; -0.89% in [8]; 11.9% in [9]; 2.55% in assay [10]; 20.2% in assay [11]; 4.33% in assay [12]. Further, the inhibition in assay [13] worked out at 8.21%; in assay [14] it was 1.71%; in assay [15], 23.3%; in assay [16] it was 5.26%; in assay [17], 6.56%; in assay [18], 1.04%. In addition, the values for the inhibition in assay [19] and in assay [20] were 5.76% and 6.29%, respectively.

Regarding `Cc1cc(O)cc(C)c1/C=C/c1cncc(C(=O)OC(C)(C)C)c1`, the inhibition in [1] worked out at 2.95%; in assay [2], 2.88%; in assay [3], 5.2%; in assay [4], 2.87%; in assay [5] it was 5.85%; in assay [6], 8.06%. For the same compound, the inhibition is 36.9% in assay [7]; -0.75% in assay [8]; 4.42% in [9]; 2.02% in assay [10]; 14.9% in [11]; 3.41% in assay [12]. Also, the inhibition in assay [13] is 6.42%; in assay [14] it was 0.94%; in assay [15] it was -1.91%; in assay [16], 5.45%; in assay [17], 17.5%; in [18], 2.5%. In addition, the values for the inhibition in [19] and in assay [20] were 7.97% and 7.27%, respectively.

In the case of `COc1ccc(-c2nn3ncccc3c2-c2ccnc(Nc3ccc(F)c(F)c3)n2)cc1`, the inhibition turned out to be 3.36% in [1]; 2.76% in assay [2]; 8.32% in assay [3]; 2.73% in [4]; 4.85% in assay [5]; 2.4% in assay [6]. In addition, the inhibition in assay [7] was 5%; in assay [8], -2.09%; in assay [9], -0.7%; in [10] it was 2.87%; in assay [11], 28.5%; in assay [12] it was 4.36%. Besides, the inhibition is 14.3% in [13]; 1.75% in [14]; 6.44% in assay [15]; 7.15% in assay [16]; 23.5% in [17]; 2.1% in assay [18]. Also, the inhibition in assay [19] is 1.49%; in [20] it was 8.56%.

Take `Fc1cccc(COc2ccc(Nc3ncncc3C#Cc3ccccc3)cc2Cl)c1`: the inhibition in assay [1] was determined as 2.13%; in assay [2], 2.56%; in assay [3], 5.8%; in [4], 2.81%; in assay [5], 6.63%; in assay [6] it was 1.94%. Besides, the inhibition in [7] was 3.56%; in [8], -4.7%; in [9] it was 8.47%; in [10] it was 2.33%; in assay [11], 9%; in assay [12] it was -1.58%. The inhibition was 6% in assay [13]; 1.15% in [14]; -2.38% in assay [15]; 2.78% in assay [16]; 11.7% in [17]; 0.81% in assay [18]. Besides, the inhibition in assay [19] was 0.54%; in assay [20], 6.19%.

For `CCN1CCC(C(=O)Nc2n[nH]c3nnc(-c4cccc(F)c4F)cc23)CC1`, the inhibition in assay [1] was 4.28%; in assay [2], 0.46%; in [3] it was 1.47%; in assay [4], 2.09%; in [5], 0.96%; in [6], -0.15%. Further, the inhibition in assay [7] is 1.19%; in assay [8] it was 3.04%; in [9], 2.28%; in assay [10], 2.41%; in assay [11], 0.34%; in assay [12] it was -0.39%. Further, the inhibition is 3.97% in [13]; 0.94% in assay [14]; 5.27% in assay [15]; -0.44% in assay [16]; -0.07% in assay [17]; 2.45% in assay [18]. Further, the inhibition in [19] is 3.52%; in [20] it was 3.47%.
